In the library only some 0.93% were active in any assay of this set; here they are far more common.
TAR Tat displ = HIV-1 TAR-Tat binding disruption | HIV-1 TAR RNA, Tat peptide displacement FRET; hits give high values | z-score (test concentration not listed) | 100,000 tested, 0.6% active | AID 1259389; active = z-score of 3 or more in at least 2 runs
CDC25B-CDK2 inh = human CDC25B-CDK2/CyclinA binding inhibition; AID 1259370; P30305+P24941; z-score (concentration not given with the values); 94,000 tested, 0.72% active; HTRF CDC25B-CDK2/CyclinA binding, anti-His/anti-Flag; hits give high values; in the data active = z-score above about 3.2
Active calls of the source: *; x = no result given.

SMILES | TAR Tat displ | CDC25B-CDK2 inh
COc1ccc(-c2ccc3c(n2)sc2c(O)cc(=O)[nH]c23)cc1OC | 5.1 | -0.51
O=C(O)CCCNc1cc(N2CCCC2)c2noc3c2c1C(=O)c1ccccc1-3 | 1.5 | 1.3
CS(=O)(=O)C1CS(=O)(=O)CC1O (stereo unspecified) | x | -1.5
Cc1oc(-c2ccc(OC(C)C)cc2)nc1Cn1c(=O)n(CC2CCCO2)c(=O)c2ccccc21 (stereo unspecified) | 1.2 | -2.3
Fc1ccccc1-n1ncc2c1ncn1nc(-c3ccccc3)nc21 | 1.9 | -1.7
O=C1CC(C(=O)Nc2ccc(Cl)cc2)n2ncnc2N1 (stereo unspecified) | 0.9 | 3.9*
CCc1ccc2nc(Nc3ncc4c(n3)CC(c3ccco3)CC4=O)nc(C)c2c1 (stereo unspecified) | 32* | 14
C1CCc2c(c(N3CCOCC3)nc3sc4c(N5CCNCC5)nnnc4c23)C1 | 0.78 | 0.8
Cc1ccc(-n2c(C)c3c(C)nn4cc(C)cc4c3c2C)cc1 | x | 0.82
CC(=O)c1ccc(NC(=O)CSc2nnc(-c3ccc4ccccc4c3)n2C)cc1 | x | 6.9*
CC(C)=CC[C@@H](OC(=O)C=C(C)C)C1=CC(=O)c2c(O)ccc(O)c2C1=O | 23* | x
Cc1nnc(SCC#CCOC(=O)c2ccc(Br)cc2)s1 | 2.8 | -2
O=C(CCc1nc2sc3c(c2c(=O)[nH]1)CCCCC3)NC1CCCC1 | 18* | x
CC1CCC(NS(=O)(=O)c2ccc3[nH]c(=O)ccc3c2)CC1 (stereo unspecified) | 32* | x
CC1(C(=O)NC2CCCC2)Cn2c(ccc2-c2ccco2)C(=O)N1Cc1ccco1 (stereo unspecified) | 3.7* | x
CCCCN(C)CCNS(=O)(=O)c1cc(Br)cc2c1N(C(=O)CC)CC2 | x | 0.85
COCCOC(=O)C1=C(C)NC2=C(C(=O)CC(C)(C)C2)C1c1cc(OC)ccc1OC (stereo unspecified) | 0.52 | -1.6
Cc1ccc(S(=O)(=O)Nc2cc(Sc3nc4ccccc4[nH]3)c(O)c3ccccc23)cc1 | x | 18*
COc1ccc(C2CC(=O)N3CN(c4ccc(C)c(C)c4)CSC3=C2C#N)c(OC)c1 (stereo unspecified) | -1.4 | 3.7*
COc1ccc(C2C3=C(CCCC3=O)Nc3nc(SCc4ccccc4C)nn32)cc1OC (stereo unspecified) | 0.79 | -1.3
O=C(O)c1cc(-c2ccc(O)cc2)nc2ccc(Br)cc12 | x | -1.1
CCOC(=O)c1c(C)oc2ncnc(NCCN3CCCC3)c12 | 2.1 | x
CCOC(=O)c1sc(=S)n(-c2ccc(F)c(F)c2)c1N | 17* | x
O=c1ccc(-c2ccc(S(=O)(=O)NCc3ccccc3)s2)n[nH]1 | 1.1 | x
CC1CCC(NC(=O)C2(C)Cn3c(cc4occc43)C(=O)N2Cc2ccco2)CC1 (stereo unspecified) | 19* | x
SMILES | TAR Tat displ | CDC25B-CDK2 inh
Cc1c(C2CCN(S(=O)(=O)c3cnc[nH]3)CC2)c2ccccc2n1Cc1cccc(Cl)c1 | 1.1 | x
CCCC1=NN(c2ccc(Cl)cc2)C(=O)C1 | 0.59 | 6.2*
Cc1ccc(-c2n[nH]c3c2C(c2ccc(O)cc2)N(C)C3=O)cc1 (stereo unspecified) | -1.8 | -0.37
COc1cc(OC)c(N(C)C(=O)c2noc3c2COc2ccccc2-3)cc1Cl | -0.29 | -1.6
N[C@@H](Cc1cnc[nH]1)C(=O)O | x | -0.77
COc1ccccc1N1CSC2=C(C#N)C(c3ccccc3)CC(=O)N2C1 (stereo unspecified) | -2.2 | 4.9*
CCc1ccccc1N1CSC2=C(C#N)C(c3cccc(F)c3)CC(=O)N2C1 (stereo unspecified) | -1.2 | 6.3*
Cc1cc(C)c(S(=O)(=O)Nc2ccc[nH]c2=O)c(C)c1 | -1.9 | 9.4*
O=C(Nc1nccs1)C1CCCN(S(=O)(=O)c2ccc3[nH]c(=O)oc3c2)C1 (stereo unspecified) | 1 | x
Cc1ccc2c(c1)C(Cc1nc3ccccc3c(=O)n1CCc1ccccc1)C(=O)N2C (stereo unspecified) | 2.9 | 0.42
O=C(/C=C/c1ccco1)Nc1ccc(C(=O)O)cc1NC(=O)/C=C/c1ccco1 | x | 17*
O=c1cccc2ccc(O)c(O)c2c1O | 25* | x
Cc1cc(C)n(CCCO)c(=O)c1C#N | 0.5 | 1
COc1ccc(NS(=O)(=O)c2ccc(CN3C(=O)c4cccnc4C3=O)s2)cc1 | 1.5 | x
Cc1cccc(Cn2cc3c(=O)[nH]nc-3c3cc(F)ccc32)c1 | 1.6 | 1.1
CN(Cc1ccccc1)C(=O)CSc1nc(-c2ccco2)cc(C(F)(F)F)n1 | 3.4 | 0.15
Cc1ccc(C)c(OCc2nc(-c3ccccc3)no2)c1 | 0.19 | -0.72
O=C(c1cccn2c(=O)c3sccc3nc12)N1CCN(c2cccc(C(F)(F)F)c2)CC1 | x | -0.02
Clc1ccc2c(c1)NC(c1cccnc1)=NC(c1cccs1)=N2 | -1.6 | -0.41

Assay outcomes from PubChem.
